Measurements published in PubChem BioAssay AID1159580 (chemical genetic matrix, 2015).
The whole screen tested about 5,500 compounds, of which about 2,000 (36%) were called active. Inconclusive results (about 18%) are left out. Rule as the data show it: active = normalized growth mostly below about 0.91 (no sharp cut-off); inconclusive = no clear call, values can overlap the other calls; inactive = mostly above about 0.92. The list shows a part of the results.

Assay: chemical genetic growth profiling, strain panel (AID 1159580);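 also: tested at 20 µM; growth read once vehicle control cultures reached saturation at 30 °C; 1 = growth at the plate median or of vehicle wells; lower values mean less growth of the strain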
Details: growth OD
[1] = S. cerevisiae deletion strains, locus YHR030C, strain SLT2, hits give low values
[2] = S. cerevisiae deletion strains, locus YJL187C, strain SWE1, hits give low values
[3] = S. cerevisiae deletion strains, locus YDR150W, strain NUM1, hits give low values
[4] = S. cerevisiae deletion strains, locus YPL055C, strain LGE1, hits give low values
[5] = S. cerevisiae deletion strains, locus YPL241C, strain CIN2, hits give low values

Measured: normalized growth

OC[C@@H](O)C(O[C@@H]1O[C@H](CO)[C@H](O)[C@H](O)[C@H]1O)[C@H](O)[C@@H](O)CO (some centres undefined)
inactive: S. cerevisiae deletion strains, locus YAL021C, strain ccr4, hits give low values 0.969 | S. cerevisiae deletion strains, locus YAL026C, strain drs2, hits give low values 0.99 | S. cerevisiae deletion strains, locus YAL030W, strain snc1, hits give low values 0.986 | S. cerevisiae deletion strains, locus YBL061C, strain skt5, hits give low values 0.993 | S. cerevisiae deletion strains, locus YBR009C, strain hhf1, hits give low values 0.991 | S. cerevisiae deletion strains, locus YBR023C, strain chs3, hits give low values 0.984 | S. cerevisiae deletion strains, locus YBR171W, strain sec66, hits give low values 0.98 | S. cerevisiae deletion strains, locus YBR279W, strain paf1, hits give low values 0.981 | S. cerevisiae deletion strains, locus YCL011C, strain gbp2, hits give low values 0.995 | S. cerevisiae deletion strains, locus YCL016C, strain dcc1, hits give low values 0.983 | S. cerevisiae deletion strains, locus YCL061C, strain MRC1, hits give low values 0.994 | S. cerevisiae deletion strains, locus YCL069W, strain vba3, hits give low values 0.99 | S. cerevisiae deletion strains, locus YCR088W, strain abp1, hits give low values 0.98 | S. cerevisiae deletion strains, locus YDL005C, strain med2, hits give low values 0.979 | S. cerevisiae deletion strains, locus YDL040C, strain nat1, hits give low values 0.988 | S. cerevisiae deletion strains, locus YDR001C, strain nth1, hits give low values 0.99 | S. cerevisiae deletion strains, locus YDR069C, strain doa4, hits give low values 0.981 | S. cerevisiae deletion strains, locus YDR137W, strain rgp1, hits give low values 1 | S. cerevisiae deletion strains, locus YDR159W, strain sac3, hits give low values 0.982 | S. cerevisiae deletion strains, locus YDR195W, strain ref2 0.963 | S. cerevisiae deletion strains, locus YDR297W, strain sur2, hits give low values 0.987 | S. cerevisiae deletion strains, locus YDR334W, strain swr1, hits give low values 0.98 | S. cerevisiae deletion strains, locus YDR335W, strain msn5, hits give low values 0.987 | S. cerevisiae deletion strains, locus YDR392W, strain spt3, hits give low values 0.992 | S. cerevisiae deletion strains, locus YEL003W, strain gim4, hits give low values 1.01 | S. cerevisiae deletion strains, locus YEL037C, strain rad23, hits give low values 0.991 | S. cerevisiae deletion strains, locus YEL061C, strain CIN8 (second series), hits give low values 0.995 | S. cerevisiae deletion strains, locus YER015W, strain faa2, hits give low values 0.991 | S. cerevisiae deletion strains, locus YER016W, strain bim1, hits give low values 0.988 | S. cerevisiae deletion strains, locus YER111C, strain swi4, hits give low values 0.996 | S. cerevisiae deletion strains, locus YER155C, strain BEM2 (second series), hits give low values 0.976 | S. cerevisiae deletion strains, locus YFR010W, strain ubp6, hits give low values 0.975 | S. cerevisiae deletion strains, locus YGL167C, strain pmr1, hits give low values 0.986 | S. cerevisiae deletion strains, locus YGL173C, strain kem1, hits give low values 0.981 | S. cerevisiae deletion strains, locus YGL227W, strain vid30, hits give low values 0.99 | S. cerevisiae deletion strains, locus YGL240W, strain doc1, hits give low values 0.999 | S. cerevisiae deletion strains, locus YGL253W, strain hxk2, hits give low values 0.989 | S. cerevisiae deletion strains, locus YHR013C, strain ard1, hits give low values 0.989 | S. cerevisiae deletion strains, locus YHR027C, strain rpn1, hits give low values 1 | [1] 0.976 | S. cerevisiae deletion strains, locus YHR079C, strain IRE1, hits give low values 0.974 | S. cerevisiae deletion strains, locus YHR142W, strain chs7, hits give low values 0.983 | S. cerevisiae deletion strains, locus YJL092W, strain hpr5, hits give low values 0.989 | S. cerevisiae deletion strains, locus YJL095W, strain BCK1 (second series), hits give low values 0.98 | S. cerevisiae deletion strains, locus YJL095W, strain BCK1, hits give low values 1.03 | S. cerevisiae deletion strains, locus YJL115W, strain asf1, hits give low values 0.978 | S. cerevisiae deletion strains, locus YJL129C, strain trk1, hits give low values 0.985 | S. cerevisiae deletion strains, locus YJL154C, strain vps35, hits give low values 0.991 | S. cerevisiae deletion strains, locus YJL164C, strain tpk1, hits give low values 0.996 | S. cerevisiae deletion strains, locus YJL166W, strain qcr8, hits give low values 0.987 | [2] 0.991 | S. cerevisiae deletion strains, locus YJR066W, strain TOR1, hits give low values 0.926 | S. cerevisiae deletion strains, locus YKL160W, strain elf1, hits give low values 0.991 | S. cerevisiae deletion strains, locus YKR026C, strain gcn3, hits give low values 0.985 | S. cerevisiae deletion strains, locus YKR091W, strain srl3, hits give low values 0.983 | S. cerevisiae deletion strains, locus YLL001W, strain dnm1, hits give low values 1 | S. cerevisiae deletion strains, locus YLL026W, hits give low values 0.989 | S. cerevisiae deletion strains, locus YLL041C, strain sdh2, hits give low values 0.992 | S. cerevisiae deletion strains, locus YLR027C, strain aat2, hits give low values 0.991 | S. cerevisiae deletion strains, locus YLR113W, strain HOG1, hits give low values 1.04 | S. cerevisiae deletion strains, locus YLR221C, strain rsa3, hits give low values 0.994 | S. cerevisiae deletion strains, locus YLR258W, strain gsy2, hits give low values 0.989 | S. cerevisiae deletion strains, locus YLR262C, strain YPT6 (second series), hits give low values 1 | S. cerevisiae deletion strains, locus YLR320W, strain mms22, hits give low values 0.98 | S. cerevisiae deletion strains, locus YLR342W, strain FKS1, hits give low values 0.987 | S. cerevisiae deletion strains, locus YLR357W, strain rsc2, hits give low values 0.959 | S. cerevisiae deletion strains, locus YLR370C, strain arc18, hits give low values 0.994 | S. cerevisiae deletion strains, locus YLR384C, strain iki3, hits give low values 0.983 | S. cerevisiae deletion strains, locus YML120C, strain ndi1, hits give low values 0.995 | S. cerevisiae deletion strains, locus YMR058W, strain fet3, hits give low values 0.99 | S. cerevisiae deletion strains, locus YMR125W, strain sto1, hits give low values 0.981 | S. cerevisiae deletion strains, locus YMR129W, hits give low values 0.995 | S. cerevisiae deletion strains, locus YMR205C, strain PFK2, hits give low values 0.994 | S. cerevisiae deletion strains, locus YMR231W, strain pep5, hits give low values 0.967 | S. cerevisiae deletion strains, locus YNL071W, strain lat1, hits give low values 0.985 | S. cerevisiae deletion strains, locus YNL183C, strain NPR1, hits give low values 0.934 | S. cerevisiae deletion strains, locus YNL209W, strain ssb2, hits give low values 1.01 | S. cerevisiae deletion strains, locus YNL248C, strain rpa49, hits give low values 0.991 | S. cerevisiae deletion strains, locus YNL322C, strain KRE1 (second series), hits give low values 0.986 | S. cerevisiae deletion strains, locus YNR049C, strain mso1, hits give low values 0.981 | S. cerevisiae deletion strains, locus YOR001W, strain rrp6, hits give low values 0.989 | S. cerevisiae deletion strains, locus YOR070C, strain gyp1, hits give low values 0.996 | S. cerevisiae deletion strains, locus YOR080W, strain dia2, hits give low values 0.981 | S. cerevisiae deletion strains, locus YOR083W, strain WHI5, hits give low values 0.986 | S. cerevisiae deletion strains, locus YOR106W, strain vam3, hits give low values 0.988 | S. cerevisiae deletion strains, locus YOR231W, strain MKK1, hits give low values 0.976 | S. cerevisiae deletion strains, locus YOR265W, strain rbl2, hits give low values 1 | S. cerevisiae deletion strains, locus YOR270C, strain vph1, hits give low values 1.01 | S. cerevisiae deletion strains, locus YOR290C, strain snf2, hits give low values 0.998 | S. cerevisiae deletion strains, locus YPL051W, strain arl3, hits give low values 1.01 | S. cerevisiae deletion strains, locus YPL078C, strain atp4, hits give low values 0.997 | S. cerevisiae deletion strains, locus YPL106C, strain sse1, hits give low values 0.969 | S. cerevisiae deletion strains, locus YPL240C, strain hsp82, hits give low values 0.988 | S. cerevisiae deletion strains, locus YPL256C, strain CLN2, hits give low values 0.986

O=C(O)CCC/C=C\C[C@@H]1[C@@H](/C=C/[C@H](O)C2Cc3ccccc3C2)[C@@H](F)C[C@@H]1O
inactive: S. cerevisiae deletion strains, locus YAL040C, strain CLN3, hits give low values 0.995 | S. cerevisiae deletion strains, locus YCL061C, strain MRC1 (second series), hits give low values 0.998 | [3] 1.01 | S. cerevisiae deletion strains, locus YDR363W, strain ESC2, hits give low values 0.993 | S. cerevisiae deletion strains, locus YER002W, strain NOP16, hits give low values 0.988 | S. cerevisiae deletion strains, locus YNL175C, strain NOP13, hits give low values 0.982 | S. cerevisiae deletion strains, locus YNL197C, strain WHI3, hits give low values 0.989 | S. cerevisiae deletion strains, locus YNL224C, strain SQS1, hits give low values 0.969 | S. cerevisiae deletion strains, locus YOR083W, strain WHI5 (second series), hits give low values 1.02 | [4] 0.99 | [5] 0.996

COC(=O)c1c(OC)ccc(N=CNO)c1OC
inactive: S. cerevisiae deletion strains, locus YAL013W, strain DEP1, hits give low values 1 | S. cerevisiae deletion strains, locus YBR229C, strain ROT2, hits give low values 0.982 | S. cerevisiae deletion strains, locus YDL101C, strain DUN1, hits give low values 0.993 | S. cerevisiae deletion strains, locus YDL134C, strain PPH21, hits give low values 1.01 | [3] 0.962 | S. cerevisiae deletion strains, locus YEL061C, strain CIN8, hits give low values 1.01 | S. cerevisiae deletion strains, locus YGR078C, strain PAC10, hits give low values 1 | [1] 1.05 | S. cerevisiae deletion strains, locus YHR087W, strain rtc3, hits give low values 0.986 | [2] 0.985 | S. cerevisiae deletion strains, locus YJR043C, strain POL32, hits give low values 1 | S. cerevisiae deletion strains, locus YJR075W, strain HOC1, hits give low values 0.976 | S. cerevisiae deletion strains, locus YKL190W, strain CNB1, hits give low values 1.01 | S. cerevisiae deletion strains, locus YLR039C, strain RIC1, hits give low values 1.02 | S. cerevisiae deletion strains, locus YLR058C, strain SHM2 (second series), hits give low values 1 | S. cerevisiae deletion strains, locus YLR085C, strain ARP6, hits give low values 0.999 | S. cerevisiae deletion strains, locus YLR262C, strain YPT6, hits give low values 0.997 | S. cerevisiae deletion strains, locus YML094W, strain GIM5, hits give low values 0.993 | S. cerevisiae deletion strains, locus YMR219W, strain ESC1, hits give low values 0.999 | S. cerevisiae deletion strains, locus YMR263W, strain SAP30, hits give low values 0.926 | S. cerevisiae deletion strains, locus YMR307W, strain GAS1, hits give low values 0.94 | S. cerevisiae deletion strains, locus YNL153C, strain GIM3, hits give low values 0.989 | S. cerevisiae deletion strains, locus YNL298W, strain CLA4 (second series), hits give low values 1.03 | S. cerevisiae deletion strains, locus YNL322C, strain KRE1, hits give low values 1 | S. cerevisiae deletion strains, locus YNR030W, strain Alg12, hits give low values 0.996 | [4] 0.888 | [5] 1.01 | S. cerevisiae deletion strains, locus YPR135W, strain CTF4, hits give low values 1.07 | S. cerevisiae strains, strain wild type, hits give low values 1.03
